Assay results: PubChem BioAssay AID1347056 (Sanford-Burnham Center for Chemical Genomics, 2019)
Hit rate of the full screen: of about 360,000 compounds, about 3,600 (1%) were called active.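 How the source made its calls: active means compounds whose plate-normalised and pattern-corrected inhibition of the luciferase reporter signal at the single screening dose is 50% or more; inactive means the rest.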 The full list was thinned out, with actives kept by preference.

Experiment: TROY pathway blockers in reporter cells – Q293 LMP1-TROYcd cells, NF-kB luciferase, uHTS, primary screen (AID 1347056)
Details: 4 h, at 10 µM, hits give high values
In the case of `N#Cc1ccccc1NC(=O)COc1c(Br)cc(Br)c2cccnc12`, the inhibition is reported as 4.34% (inactive).
In the case of `O=C(CN(c1ccc2c(c1)OCCO2)S(=O)(=O)c1ccccc1)Nc1ccc2c(c1)OCO2`, the inhibition is reported as -3.48% (inactive).
With `CC(Sc1nncn1C)C(=O)Nc1ccccc1-c1ccccc1` (stereo not given) the inhibition was -16.4% (inactive).
With `CCCCN1C(=O)C(=O)N(CC(=O)Nc2cccc(C(C)=O)c2)C1=O` the inhibition was -16.1% (inactive).
With `COc1ccccc1/C=C/CN1CCC(CO)(Cc2ccccc2)CC1` the inhibition was -1.26% (inactive).
For `Cc1cccc(NC(=O)c2nc(S(=O)(=O)Cc3ccccc3)ncc2Cl)c1`, the inhibition was 77.9% (active).
With `COc1ccc(CNC(=O)CN(Cc2ccc(Cl)cc2)S(C)(=O)=O)cc1` the inhibition was 6.51% (inactive).
For `COC(=O)Cn1c(=NC(=O)c2cc(OC)c(OC)c(OC)c2)sc2cc(OC)ccc21`, the inhibition was 3.88% (inactive).
For `CC12CCC(=O)C=C1CCC1C2C(O)CC2(C)C1CCC2(O)C(O)CO` (stereo not given), the inhibition was 1.9% (inactive).
With `CS(=O)(=O)N(CC(=O)N1CCN(Cc2ccccc2)CC1)c1ccc2c(c1)OCCO2` the inhibition was 19.4% (inactive).
In the case of `NC(=O)[C@H]1CC2(CC(c3cccc(NC(=O)[C@H]4CCC(=O)N4)c3)=NO2)CN1C(=O)c1ccccc1C(=O)c1ccccc1` (stereo not given in full), the inhibition is reported as -0.31% (inactive).
For `O=C(CSc1nc2[nH]ncc2c(=O)[nH]1)Nc1ccc(F)cc1`, the inhibition was -9.77% (inactive).
For `CCCCN1Cc2c(nc3cc(-c4ccccc4)[nH]n3c2=O)C1=O`, the inhibition was 6.47% (inactive).
For `Cc1cccc(/C(N)=N/OC(=O)c2ccccc2Cl)c1`, the inhibition was 3.79% (inactive).
For `CCc1nc2ccc(C(=O)N3CCN(S(=O)(=O)CC)CC3)cn2c1N(C=O)CCC(C)C`, the inhibition was 0.5% (inactive).
With `CN(CCC(=O)Nc1cc(S(=O)(=O)N(C)C)ccc1Cl)CC(=O)Nc1ccc(F)cc1` the inhibition was 1.42% (inactive).
In the case of `O=C(COc1ccc([N+](=O)[O-])cc1)Nc1cccc(C(=O)Nc2ccccc2C(=O)O)c1`, the inhibition is reported as 13.9% (inactive).
For `O=C(Nc1ccc2c(c1)OCCO2)c1ccc(Cl)c(S(=O)(=O)N2CCCCC2)c1`, the inhibition was 54.4% (active).
In the case of `CC(=O)c1cc(CN2CCC(n3nccc3NC(=O)c3ccccc3Cl)CC2)cs1`, the inhibition is reported as -6.73% (inactive).
In the case of `OCCNc1nc(Nc2ccc(Cl)c(Cl)c2)nc2ccccc12`, the inhibition is reported as 68.4% (active).
With `CCOC(=O)CCCNC(=O)CN1C(=O)NC(CCc2ccccc2)C1=O` (stereo not given) the inhibition was -5.07% (inactive).
For `COCCCNC(=O)C1CCC(CNS(=O)(=O)c2ccc(OC)cc2)CC1` (stereo not given), the inhibition was -8.61% (inactive).
With `Cc1nnc(SC(C(=O)Nc2cc(Cl)cc(Cl)c2)c2ccccc2)[nH]c1=O` (stereo not given) the inhibition was 54.4% (active).
In the case of `COc1ccccc1N=Cc1c(O)c2ccccc2oc1=O`, the inhibition is reported as 68.1% (active).
In the case of `CC(=O)Nc1ccc(NC(=O)CSC2=NS(=O)(=O)c3ccccc3N2)cc1`, the inhibition is reported as -4.58% (inactive).
For `C/C(CC(=O)NCc1ccc(Cl)cc1)=N\NC(=O)COc1ccc(C)cc1Br`, the inhibition was -10.5% (inactive).
With `C[C@H](CO)N1C[C@H](C)[C@H](CN(C)C(=O)Nc2ccc3c(c2)OCO3)Oc2ncc(Br)cc2C1=O` the inhibition was 6.4% (inactive).
With `CC(C)c1ccccc1OCC(O)CN(CC(O)COc1cccc2ccccc12)C(C)C` (stereo not given) the inhibition was 65.6% (active).
For `O=C(/C=C/c1ccc(Cl)c([N+](=O)[O-])c1)c1ccc(O)cc1`, the inhibition was 55.6% (active).
For `Cc1cc(=O)c2ccc(NC(=O)c3ccccc3)cc2[nH]1`, the inhibition was -14.4% (inactive).
With `Cc1ccc2c(C)c(C(=O)N(C)CCC3CCCCO3)oc2c1C` (stereo not given) the inhibition was -35.3% (inactive).
In the case of `O=c1oc2ccccc2cc1-c1cn(-c2ccccc2)c(=S)[nH]1`, the inhibition is reported as 90.1% (active).
With `Cc1cc(Br)cn2c(Cc3ccccc3C(F)(F)F)c(C3CCCCC3)nc12` the inhibition was 15.5% (inactive).
In the case of `COc1ccc(S(=O)(=O)N2CCN(C)CC2)c(C)c1`, the inhibition is reported as -7.28% (inactive).
For `CC(C)=CCCC1(C)C=Cc2c(ccc3c2[nH]c2cc(O)c(C)cc23)O1` (stereo not given), the inhibition was 56.8% (active).
With `COc1cccc2cc(C(=O)N(C)C)c(=O)oc12` the inhibition was 11% (inactive).
In the case of `Cc1nnc(SC(C(=O)c2ccccc2)c2ccccc2)[nH]c1=O` (stereo not given), the inhibition is reported as 14.7% (inactive).
With `Cc1ccccc1OCCC(=O)OCC(=O)NCCc1ccc(S(N)(=O)=O)cc1` the inhibition was 0.01% (inactive).
In the case of `CC1=CC(=NNS(=O)(=O)c2ccc([N+](=O)[O-])cc2)CC(C)(C)C1`, the inhibition is reported as -0.66% (inactive).
For `CCn1c(Cc2ccc(OC)cc2)nnc1SCC(=O)Nc1ccc(N2CCOCC2)cc1`, the inhibition was 4.48% (inactive).
For `Cc1ccnc(NC(=O)c2ccc(Cl)c([N+](=O)[O-])c2)c1`, the inhibition was -25.6% (inactive).
For `CC1O[C@H](OC2C(COC3OC(CO)C(O)[C@H](O)C3O)OC(OC3CC[C@]4(C)C(CC[C@@]5(C)[C@@H]4C=C[C@]46OC[C@@]7(CCC(C)(C)C[C@H]74)C(O)C[C@@]56C)C3(C)C)C(O)C2O)C(O)C(O)C1O` (stereo not given in full), the inhibition was -9.36% (inactive).
With `COC(=O)c1c(C)[nH]c(C(=O)/C=C/c2ccc(Cl)cc2)c1C` the inhibition was -12.1% (inactive).
For `COc1ccc(C(=O)OCC(=O)Nc2cccc(C(C)=O)c2)cc1OC`, the inhibition was 10.5% (inactive).
For `COc1ccc(-c2cc(C(F)(F)F)nc(S(C)(=O)=O)n2)cc1OC`, the inhibition was 55% (active).
